Among all 63,000 compounds or so, about 1,100 (1.7%) were called active. Many of the other results were omitted from the sample, so actives are more common in it than they were. Results with a measured potency or affinity are listed apart. Values without a mark were called inactive.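 Rule for the calls: active = compounds whose percent cytotoxicity in the single-dose primary screen, scaled between solvent and toxic-drug controls, exceeds 50; inactive = the rest.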
test: viability loss of HPDE-C7K cells – cell-based, fluorescence, HTS, primary screen (AID 431); settings: HPDE-C7K KRASV12 cells, Alamar Blue viability, 48 h; at 10 µM; stronger effect = higher value;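 note: 0% = DMSO solvent wells and 100% = doxorubicin-treated wells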

In order of rising cytotoxicity:
1. Cc1ccc(N2CCN(c3ccc(C)cc3)C2c2ccncc2)cc1  -25.3%
2. COc1ccc(N=C2SC(C(=O)Nc3ccc4c(c3)OCO4)CC(=O)N2C)cc1 (centres undefined)  -25%
3. CC(C)CN(CC(C)C)S(=O)(=O)N1CCC(C(=O)NCCN2CCOCC2)CC1  -24.9%
4. CCOC(=O)c1cccc(NC(=O)CSc2nnc(COc3ccccc3)n2CC)c1  -20.1%
5. CCN(CC)CCNC(=O)c1cc2c(=O)n(C)c3ccccc3c2n1C  -20%
6. N#Cc1nc(COc2ccccc2)oc1NCCN1CCOCC1  -18.1%
7. COc1ccc(OC)c(-n2cnc3cc(C(=O)O)ccc32)c1  -15.9%
8. COc1ccc(S(=O)(=O)N(C)CC(=O)Nc2cccc(C(C)=O)c2)cc1  -14.2%
9. C=CCn1c(COc2ccccc2)nnc1SCC(=O)Nc1ccc(S(N)(=O)=O)cc1  -13.8%
10. N#Cc1nc(Cc2ccccc2)oc1NCc1cccnc1  -11.2%
11. COC(=O)c1cc(NC(=O)C2CC=CCC2C(=O)O)cc(C(=O)OC)c1 (centres undefined)  -9.5%
12. O=C(Cn1cc2c(n1)CCCC2)Nc1ccccc1Cl  -7.1%
13. N#C/C(Cn1c[n+](NC(=O)Nc2ccccc2)cn1)=N/O  -6.9%
14. CC1Cn2c(nnc2-c2cccc(N)c2)S1 (centres undefined)  -6.4%
15. COc1cc(Nc2cc(C)nc3nc(C)nn23)cc(OC)c1OC  -6%
16. O=S(=O)(NC1CCCC1)c1ccccc1Cl  -5.7%
17. Cc1cccc(N2CCN(C(=O)COc3cc(=O)n(C)c4ccccc34)CC2C)c1 (centres undefined)  -5.4%
18. Cc1ccc(S(=O)(=O)N(C)Cc2nc(-c3ccc(Br)cc3)no2)cc1  -5%
19. O=C(CN1CCN(c2ccc(Cl)cc2)CC1)Nc1ccc(F)c(F)c1  -4.6%
20. CC1CCN(CCNC(=O)C2CCCN(S(=O)(=O)c3cccc4nonc34)C2)CC1 (centres undefined)  -4.5%
21. CC(C)OC(=O)c1c(NC(=O)c2cccs2)sc2c1CCCC2  -3.4%
22. COc1ccccc1NC(=O)CN1CCC(n2nnc3cc(F)ccc32)CC1  -3.1%
23. N#Cc1nc(COc2ccc(F)cc2)oc1NCCN1CCOCC1  -2.9%
24. OCc1nnn(-c2cccc(C(F)(F)F)c2)c1CO  -2.5%
25. Cc1ccc2c(c1)NC(=O)C(CC(=O)NCCN(C)C)O2 (centres undefined)  -2.3%
26. Cc1c(NC(=O)COC(=O)C2CC3C=CC2C3)c(=O)n(-c2ccccc2)n1C (centres undefined)  -2.3%
27. COc1ccccc1NC(C)=O  -2.1%
28. COc1cc(Br)cc(CN2CCN(C=O)CC2)c1O  -2.1%
29. Cc1nn(C)cc1/C=N/O  -2%
30. COc1ccc(-c2nnc(COc3ccc4ccccc4c3)o2)cc1OC  -1.8%
31. O=C1CSC(c2ccco2)N1 (centres undefined)  -1.3%
32. Cc1ccc2c(c1)NC(=O)C(CC(=O)NCCCN1CCCC1=O)O2 (centres undefined)  -1%
33. O=C(Nc1nc(-c2ccc3c(c2)OCO3)cs1)C1CC1  -0.9%
34. O=C1CC(SCc2nc3ccccc3[nH]2)C(=O)N1c1cccc(F)c1 (centres undefined)  -0.8%
35. Cc1nc(NCC2CCCO2)c2nnn(Cc3ccccc3)c2n1 (centres undefined)  -0.3%
36. Nc1nc(-c2ccc3c(c2)OCCO3)cs1  -0.3%
37. CC1CN(S(=O)(=O)c2ccc(NC(=O)c3ccco3)cc2)CC(C)O1 (centres undefined)  -0.1%
38. O=C(O)CC(CNS(=O)(=O)c1ccccc1)c1ccccc1 (centres undefined)  0%
39. CC1(C)CNC(=O)c2sc(NC(=O)CN3CCOCC3)nc2C1  0.1%
40. CC(C)c1ccc(NC(=O)c2cnn(-c3ccccc3)c2NC(=O)c2ccco2)cc1  0.3%
41. Cc1ccccc1-c1nnc(-c2ccc(Br)cc2)o1  0.4%
42. COc1ccc(-c2nc(C#N)c(NCCCN3CCOCC3)o2)cc1  0.5%
43. CC(/C(O)=C(\C#N)c1nc2ccccc2n1C)N1C(=O)c2ccccc2C1=O (centres undefined)  0.7%
44. Cc1cc(S(=O)(=O)NCCN2CCOCC2)c(C)s1  1.5%
45. O=C(CCN1C(=O)COc2ccccc21)NCCN1CCN(c2ccccc2F)CC1  2%
46. O=C(NCc1ccccn1)C1CCC(=O)N1C1CCCC1 (centres undefined)  2.2%
47. CCOC(=O)c1c(NC(=O)c2cccs2)sc(C)c1CC  2.4%
48. Cc1cccc(NC(=O)c2ccc(S(=O)(=O)N3CCCCC3)cc2)n1  2.7%
49. c1cncc(C2Nc3ccccc3-c3nc4ccccc4n32)c1 (centres undefined)  3.3%
50. O=C(C1CCN(S(=O)(=O)c2cccc3cccnc23)CC1)N1CCCC1  3.6%
51. O=C(c1nc2nc(-c3ccc(Cl)cc3)cc(C(F)(F)F)n2n1)N1CCOCC1  3.6%
52. COc1ccccc1CNC(=O)c1ccc(CNc2c(N3CCCC3)c(=O)c2=O)cc1  4.2%
53. COc1cc(NCCCC(C)N)c2ncccc2c1 (centres undefined)  4.4%
54. COC(=O)C1=C(C)n2nnnc2NC1c1cc2ccccc2o1 (centres undefined)  4.4%
55. c1cncc(Nc2nc(-c3ccncc3)cs2)c1  4.9%
56. COC(=O)C1=C(C)n2cnnc2NC1c1ccc(Cl)cc1 (centres undefined)  6.1%
57. CCCc1nc(-c2cc3ccc(C)cc3[nH]c2=O)no1  6.3%
58. Cc1cccc(N2CCN(C(=O)c3ccncc3)CC2C)c1 (centres undefined)  7.3%
59. COc1cccc(C=Nc2cc(C)on2)c1O  7.3%
60. Cc1cc(C)c2nc(-c3ccccn3)cc(C(=O)Nc3cc(C)on3)c2c1  8.1%
61. Cc1cc(NC(=O)c2cc(-c3cccnc3)nc3c(C)c(C)ccc23)no1  8.8%
62. COC(=O)Cc1cc(=O)[nH]c(Nc2nc3ccccc3o2)n1  11.4%
63. N#Cc1nc(-c2ccc(OCc3ccccc3)cc2)oc1NCc1cccnc1  12.7%
64. N#Cc1nc(-c2ccc(OCc3ccccc3)cc2)oc1NCCN1CCOCC1  12.8%
65. CS(=O)(=O)Nc1cccc2cccnc12  14.8%
66. CCOC(=O)c1ccccc1NC(=O)CN1CCC(n2nnc3cc(F)ccc32)CC1  15.3%
67. O=c1c2ccccc2c(/C=N/c2ncn[nH]2)c(O)n1Cc1ccccc1  17.3%
68. COc1ccc(NS(=O)(=O)c2ccc(Oc3ncccn3)cc2)cc1  18.2%
69. C=CCc1cccc(/C=N/c2ncn[nH]2)c1O  18.3%
70. COc1cc(OC)cc(C(=O)Nc2ncc3c(n2)CC(C)CC3=O)c1 (centres undefined)  18.9%
71. Cc1nc(SCC(=O)Nc2ccc(C)c(F)c2)c2oc3ccccc3c2n1  24.5%
72. Cc1cccc(N2CCN(C(=O)C3CCCN(S(=O)(=O)c4cccc5cccnc45)C3)CC2)c1C (centres undefined)  24.5%
73. O=C(Nc1cnn(Cc2ccccc2)c1)c1cc2nc(-c3ccco3)cc(C(F)(F)F)n2n1  24.8%
74. COCc1cc(=O)[nH]c(Nc2nc3ccccc3o2)n1  28.8%
75. Cc1ccccc1Cn1cc(NC(=O)c2cc3nc(-c4ccco4)cc(C(F)(F)F)n3n2)cn1  30.9%
76. C=CCNc1nc(-c2sc(NC(=O)CC)nc2C)cs1  31.5%
77. NS(=O)(=O)c1ccc(Nc2nc(-c3ccc(O)cc3)cs2)cc1  32.7%
78. C=CCNc1nc(-c2sc(NC(C)=O)nc2C)cs1  33%
79. COc1cc(-c2nnc(COc3ccc4ccccc4c3)o2)cc(OC)c1OC  36.9%
80. Cc1ccccc1Cn1ccc(NC(=O)c2cnn3c(C(F)(F)F)cc(-c4ccco4)nc23)n1  42.2%
81. O=C(Nc1cnn(Cc2ccc(F)cc2)c1)c1cc2nc(-c3ccco3)cc(C(F)(F)F)n2n1  48.5%

For `CCOc1ccc2nc(NC(=O)CN3CCC(n4nnc5cc(F)ccc54)CC3)sc2c1`, the cytotoxicity was 66.6% (active).
For `Cc1cc(NC(=O)c2cc(-c3ccncc3)nc3c(C)cccc23)no1`, the cytotoxicity was 68.1% (active).
In the case of `N#Cc1nc(COc2ccc(-c3ccccc3)cc2)oc1NCc1cccnc1`, the cytotoxicity is reported as 83.1% (active).
With `N#Cc1nc(COc2ccc(-c3ccccc3)cc2)oc1NCCCN1CCOCC1` the cytotoxicity was 50.8% (active).
For `O=S(=O)(Nc1cccc2cccnc12)c1ccc(S(=O)(=O)N2CCCC2)cc1`, the cytotoxicity was 70.3% (active).
In the case of `COc1cc(NS(=O)(=O)c2ccc(C)cc2)c2ncccc2c1`, the cytotoxicity is reported as 69.8% (active).
In the case of `CCc1c(C)sc(NC(=O)c2cccs2)c1C(=O)OC(C)C`, the cytotoxicity is reported as 51.6% (active).
With `COCc1cc(=O)[nH]c(Nc2nc3ccc(C)cc3o2)n1` the cytotoxicity was 50.7% (active).
In the case of `COc1cc(-c2nnc(COc3ccc4cc(Br)ccc4c3)o2)cc(OC)c1OC`, the cytotoxicity is reported as 75.7% (active).
With `Cc1cccc(N2CCN(c3cccc(C)c3)C2c2cccnc2)c1` the cytotoxicity was 53.7% (active).
For `Oc1c(/C=N/c2ncn[nH]2)ccc2ccccc12`, the cytotoxicity was 65.8% (active).
In the case of `COc1cc(Br)cc(/C=N/c2ncn[nH]2)c1O`, the cytotoxicity is reported as 85.2% (active).
In the case of `CC(=O)Nc1nc(C)c(-c2csc(Nc3ccc(O)cc3)n2)s1`, the cytotoxicity is reported as 63.2% (active).
For `Oc1ccc(Nc2nc(-c3ccc(O)cc3)cs2)cc1`, the cytotoxicity was 84.1% (active).
For `c1cc2c(cc1Nc1nc(-c3ccc4c(c3)OCO4)cs1)OCCO2`, the cytotoxicity was 56.7% (active).
In the case of `COC(=O)C1=C(C)n2nnnc2NC1c1ccc(Cl)cc1` (centres undefined), the cytotoxicity is reported as 69.3% (active).
In the case of `O=C(Nc1ccc(Cl)cc1)c1cc2nc(-c3ccco3)cc(C(F)(F)F)n2n1`, the cytotoxicity is reported as 69.4% (active).
In the case of `Cc1ccccc1Cn1ccc(NC(=O)c2cc3nc(-c4ccco4)cc(C(F)(F)F)n3n2)n1`, the cytotoxicity is reported as 61.3% (active).
